Reference: article PMC5540273 (PLoS ONE, 2017)

Tests used:
Settings in all cases: concentration: 1 μM, replicates: in singlicate; n = 1
[1] = test system: ADCK4
[2] = test system: AKT1
[3] = test system: AKT2
[4] = test system: AKT3
[5] = test system: ALK
[6] = test system: T1, AMPK-alpha1
T1 construct: gene PRKAA1

[7] = test system: T2, AMPK-alpha2
T2 construct: gene PRKAA2

[8] = test system: ANKK1
[9] = test system: T3, ARK5
T3 construct: gene NUAK1

[10] = test system: T4, ASK1
T4 construct: gene MAP3K5

[11] = test system: T5, ASK2
T5 construct: gene MAP3K6

[12] = test system: AURKA
[13] = test system: AURKB
[14] = test system: AURKC
[15] = test system: AXL
[16] = test system: T6, BIKE
T6 construct: gene BMP2K

[17] = test system: BLK
[18] = test system: BMPR1A
[19] = test system: BMPR1B
[20] = test system: BMPR2
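Further: KINOMEscan kinase panel screen.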

SMILES	%Inh [1]	%Inh [2]	%Inh [3]	%Inh [4]	%Inh [5]	%Inh [6]	%Inh [7]	%Inh [8]	%Inh [9]	%Inh [10]	%Inh [11]	%Inh [12]	%Inh [13]	%Inh [14]	%Inh [15]	%Inh [16]	%Inh [17]	%Inh [18]	%Inh [19]	%Inh [20]
Cl.NC(=O)c1cccc(Nc2nccc(Nc3ccc(Oc4c(Cl)cccc4Cl)c(Cl)c3)n2)c1 [GW659009]	14%	0%	0%	0%	3%	0%	0%	3%	0%	0%	0%	0%	17%	43%	5%	56%	45%	100%	0%	0%
COc1cccc(NC(=O)NC2CCN(c3ccnc(Nc4cc(OC)c(OC)c(OC)c4)n3)C2)c1 (stereo not drawn) [GSK1379763]	59%	0%	7%	0%	45%	0%	0%	40%	18%	0%	11%	75%	55%	89%	13%	78%	0%	0%	0%	8%
COc1ccc(Nc2nccc(NCCNC(=O)c3cc4ccccc4s3)n2)cc1 [GSK1379896]	29%	0%	0%	0%	6%	0%	0%	6%	3%	0%	0%	16%	0%	17%	14%	4%	23%	0%	0%	0%
Cl.c1ccc(-c2ccc3c(Nc4ccc5[nH]ccc5c4)ccnc3c2)nc1 [GW440138]	38%	0%	0%	0%	25%	0%	0%	11%	4%	0%	0%	8%	0%	1%	0%	2%	70%	0%	5%	26%
Cc1cccc(NC(=O)Nc2ccc(Oc3ncnc4ccn(C)c34)cc2)c1	0%	0%	0%	0%	0%	9%	0%	0%	0%	0%	0%	0%	94.9%	85%	44%	10%	0%	0%	0%	0%
c1ccc(Oc2ccc(Nc3ccnc4cc(-c5ccc(CNCCN6CCOCC6)o5)ccc34)cc2)nc1 [GW567145]	31%	0%	10%	0%	0%	0%	0%	34%	44%	0%	0%	22%	71%	9%	0%	0%	86%	0%	0%	14%
Cc1cccc(Nc2nc(N[C@H]3CCNC3)ncc2C(N)=O)c1.Cl [GSK2197149]	0%	0%	7%	0%	47%	22%	33%	79%	34%	0%	3%	0%	0%	58%	24%	96.9%	69%	0%	0%	0%
O=C(Nc1cccc(Oc2ccc3nc(NC(=O)C4CC4)cn3n2)c1)c1ccccc1C(F)(F)F	12%	0%	0%	0%	22%	0%	3%	1%	0%	0%	0%	89%	92.8%	77%	75%	79%	25%	0%	0%	0%
CC(C)(C)c1ccc2nccc(Nc3cccc(O)c3)c2c1 [GW856795]	41%	0%	0%	0%	39%	0%	0%	0%	0%	0%	0%	0%	33%	0%	70%	0%	59%	0%	44%	38%
